{"source": "the supplement of paper PMC11417369", "note": "± gives the standard deviation of the averaged measurements. The full ranking holds about 25,000 sequences; the median of “ln(normalized median fluorescence intensity)” is about 8.9, and the highest 2% start at about 10. The entries come from a sample that favours the highest values as a whole."}
{"test_system": "PfAP2-LT AP2 domain (GST-tagged)", "test": "gcPBM binding intensity (ln(normalized median fluorescence intensity)); higher = stronger DNA binding", "summary_of_the_method": "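After 1 h on an Agilent 4 × 180k array of primer-extended double-stranded 36-bp intergenic genomic probes and negative controls, bound GST-tagged P. falciparum DNA-binding domains were detected with Alexa488 anti-GST antibody and scanned at 488 nm. The domains had been expressed in E. coli, and binding took place in 1× PBS with 1% milk, 0.2 mg/ml BSA, 0.5% salmon testes DNA and 0.03% Triton X-100. Binding intensity is the highest Masliner-normalised natural-log median intensity across replicate spots of either probe orientation.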"}
{"sequence": "TTTTGCAAATATTACTGTACACAATCTCATATAATT [XGTACX_site2584]", "gcPBM binding intensity (ln)": "8.81 ± 0.35"}
{"sequence": "CACAAAAAGAAACACACACACATATATATATATATA [CACACA_site999]", "gcPBM binding intensity (ln)": "10 ± 0.37"}
{"sequence": "TATGTGCACCCATGTACATGCGGACATATGTTATAT [TGCATGCA_site383]", "gcPBM binding intensity (ln)": "9.04 ± 0.42"}
{"sequence": "TGAATGTAAGAAAATACACACTAGTATAGTAACACC [CACACA_site5131]", "gcPBM binding intensity (ln)": "9.24 ± 0.38"}
{"sequence": "ATTTAATACAAATACACACACAAATAAATACAGATA [CACACA_site5956]", "gcPBM binding intensity (ln)": "9.47 ± 0.26"}
{"sequence": "AAAAAAAACGGACACACACACATAAATATATATAAA [CACACA_site4260]", "gcPBM binding intensity (ln)": "9.86 ± 0.34"}
{"sequence": "CACAAACAGACAAACACACACACACGGACATACATA [CACACA_site6350]", "gcPBM binding intensity (ln)": "10.1 ± 0.11"}
{"sequence": "ACATCAAGCAGACACACACACACACCCACCCACCGA [CACACA_site371]", "gcPBM binding intensity (ln)": "10.4 ± 0.11"}
{"sequence": "ACACACAATACAAAAGTGCATATAATAATTAATCAT", "gcPBM binding intensity (ln)": "9.34 ± 0.46"}
{"sequence": "TATATATATATATTTACACACATTCATATAAATTCA [CACACA_site3532]", "gcPBM binding intensity (ln)": "9.04 ± 0.28"}
{"sequence": "AAAAAATAATAATAAAATGAATAGATATGTATTTAT [TGCATGCA_negctrl_site210]", "gcPBM binding intensity (ln)": "8.63 ± 0.52"}
{"sequence": "CACAAAAATAGACACACACACATATAAATAAATATA [CACACA_site6598]", "gcPBM binding intensity (ln)": "9.7 ± 0.38"}
{"sequence": "ATATGAAGTATCGAATTAAGGGCAACAAATAAATTA [CACACA_negctrl_site1116]", "gcPBM binding intensity (ln)": "8.76 ± 0.57"}
{"sequence": "TATATACATAGACACCCACACACAAAAAAAAAAAAA [CACACA_site8186]", "gcPBM binding intensity (ln)": "9.43 ± 0.42"}
{"sequence": "ATAAGGATCAGACACAAACACACATATATATATATA [CACACA_site558]", "gcPBM binding intensity (ln)": "10.1 ± 0.13"}
{"sequence": "TAAAAATGTAAACACACACACATAAATATATTTTAT [CACACA_site5397]", "gcPBM binding intensity (ln)": "9.45 ± 0.26"}
{"sequence": "TTTTCTAAATTAATAATACACACTTGCTAAAATCAT [CACACA_site3207]", "gcPBM binding intensity (ln)": "8.47 ± 0.46"}
{"sequence": "TACTTATTGTGATACTTATATTATTTTATGATTAAA [XGTACX_negctrl_site353]", "gcPBM binding intensity (ln)": "8.5 ± 0.42"}
{"sequence": "TCTATACCTATTCTTACACACATATGTATAAATATA [CACACA_site6407]", "gcPBM binding intensity (ln)": "9.04 ± 0.36"}
{"sequence": "ATATAATATATATATAAACACACAAAAAAAATTATA [CACACA_site8434]", "gcPBM binding intensity (ln)": "8.97 ± 0.45"}
{"sequence": "TAATTATGCAGACACACACACACACGCAACTAAAAA [CACACA_site7253]", "gcPBM binding intensity (ln)": "10 ± 0.3"}
{"sequence": "AATTTTTTTTTTTTTTTTTTTTATATATGTGTGTGT [XGTACX_negctrl_site129]", "gcPBM binding intensity (ln)": "9.32 ± 0.42"}
{"sequence": "ATCAAGCACGGACACACACACACACCCAGACCCCCA [CACACA_site4360]", "gcPBM binding intensity (ln)": "10.19 ± 0.099"}
{"sequence": "AAAAAAAACAGACACACACACATAAATATAAATAAA [CACACA_site6214]", "gcPBM binding intensity (ln)": "9.74 ± 0.31"}
{"sequence": "TATTAAACTTGACACACACACACACGCATATATAAA [CACACA_site6496]", "gcPBM binding intensity (ln)": "10.1 ± 0.14"}
{"sequence": "CGTTTATTAAACTTGACACACACACCCCCACATATA [CACACA_site8151]", "gcPBM binding intensity (ln)": "9.975 ± 0.064"}
{"sequence": "TATATATACAGACACATACACACAAATAAAAAAACA [CACACA_site3413]", "gcPBM binding intensity (ln)": "9.39 ± 0.35"}
{"sequence": "TATATTATAAATTAATGTACGTAATTTTTTTTTTTT [XGTACX_site2500]", "gcPBM binding intensity (ln)": "8.38 ± 0.48"}
{"sequence": "ATATGTTAAATTATTCGTACGTAAAAAAAAATGGAT [XGTACX_site3465]", "gcPBM binding intensity (ln)": "8.81 ± 0.37"}
{"sequence": "ATTTAATAAAAAAAAAAAATATTGTAGAATATGATG [GTGCAC_negctrl_site195]", "gcPBM binding intensity (ln)": "8.27 ± 0.52"}
{"sequence": "TTATGAATACTTCAAGTGCATTTATTTTATATGACA", "gcPBM binding intensity (ln)": "8.63 ± 0.48"}
{"sequence": "AAATAACATAATAAGGGTACATTAATTTCGATAATG [XGTACX_site835]", "gcPBM binding intensity (ln)": "8.77 ± 0.4"}
{"sequence": "AATTAACAAAGACACACACACACACGCACAAAAAAA [CACACA_site6388]", "gcPBM binding intensity (ln)": 10.2}
{"sequence": "TCTCATAGTAAACACACACACACACCCACATATATA [CACACA_site5034]", "gcPBM binding intensity (ln)": "9.97 ± 0.071"}
{"sequence": "ATCAAATAGAGACACACACACCTAAACATAAAAGAA [CACACA_site7321]", "gcPBM binding intensity (ln)": "9.78 ± 0.48"}
{"sequence": "ATATAAATAACGTGTACACACATATGTATTTATATA [CACACA_site6520]", "gcPBM binding intensity (ln)": "9.12 ± 0.31"}
{"sequence": "ATATATATATTTTTATGAGGCATAAGTAATATTTTT [TGCATGCA_negctrl_site317]", "gcPBM binding intensity (ln)": "8.53 ± 0.4"}
{"sequence": "AAAAAAAAAAGACACACACACAAAAAAAGATATATA [CACACA_site6645]", "gcPBM binding intensity (ln)": "9.9 ± 0.38"}
{"sequence": "ATATTTTGTTATGTAGATGTTGGTAGGAATTTTGGT [CACACA_negctrl_site1104]", "gcPBM binding intensity (ln)": "8.83 ± 0.4"}
{"sequence": "AGTAAAAGAAAGCACACACACATGTATTTATGTATG [CACACA_site5998]", "gcPBM binding intensity (ln)": "9.71 ± 0.42"}
{"sequence": "CACATATATACACATACACACACACCCATACACCCA [CACACA_site8505]", "gcPBM binding intensity (ln)": "10.1 ± 0.25"}
{"sequence": "TACAGACATAGACACACACACACGCATAAAAAAAAA [CACACA_site6820]", "gcPBM binding intensity (ln)": "10 ± 0.51"}
{"sequence": "ATAAATATTGGGTGCACACACATAATATATATATAT [CACACA_site2272]", "gcPBM binding intensity (ln)": "9.59 ± 0.35"}
{"sequence": "AAAAAAAAAAAAAAAACACACATACACGCACGCACA [CACACA_site7569]", "gcPBM binding intensity (ln)": "9.35 ± 0.23"}
{"sequence": "TGCAACAAAATAAACACACACACACTAACACAAAAA [CACACA_site7567]", "gcPBM binding intensity (ln)": "9.98 ± 0.33"}
{"sequence": "TATACATATATATATATATATAGATATATTCACGTG [XGTACX_negctrl_site265]", "gcPBM binding intensity (ln)": "9.31 ± 0.21"}
{"sequence": "AAAAAAAAAAAAAAAACACACATTTGAAGAAAAAAA [CACACA_site7389]", "gcPBM binding intensity (ln)": "8.58 ± 0.51"}
{"sequence": "TGCAATTGTAAAGGCGCACACATATATATATATATA [CACACA_site4894]", "gcPBM binding intensity (ln)": "10.2 ± 0.13"}
{"sequence": "TACACCCACCAACACACACACACACTAATAAAAAAA [CACACA_site8060]", "gcPBM binding intensity (ln)": "10.1 ± 0.44"}
{"sequence": "AAATATATTATATCATATATTAAAGCATATATTAAA [CACACA_negctrl_site1624]", "gcPBM binding intensity (ln)": "8.43 ± 0.42"}
{"sequence": "AAAGAAAGAAGACACACACACATATATAAATATCAA [CACACA_site7715]", "gcPBM binding intensity (ln)": "9.88 ± 0.23"}
{"sequence": "ATTCTTAAATGTGGTTGTACATATTATCACCTTTAA [XGTACX_site8188]", "gcPBM binding intensity (ln)": "8.75 ± 0.42"}
{"sequence": "AAAATTTTGGAACGTGCACACATATGTAATATATAT [CACACA_site9004]", "gcPBM binding intensity (ln)": "9.32 ± 0.37"}
{"sequence": "TATATACATATATGTACACACATTACAGATGTACAT [CACACA_site966]", "gcPBM binding intensity (ln)": "9.21 ± 0.38"}
{"sequence": "ATAATACATACATACATACACACATATATATATATT [CACACA_site3576]", "gcPBM binding intensity (ln)": "9.29 ± 0.38"}
{"sequence": "AACATTATAAGACACACACACACATATATAAATATA [CACACA_site6622]", "gcPBM binding intensity (ln)": "10.2 ± 0.38"}
{"sequence": "ATTAATAAATAAATGACACACACACCCACAAAAAAA [CACACA_site8839]", "gcPBM binding intensity (ln)": "9.9 ± 0.12"}
{"sequence": "AATTGTGCATTATATTGTACACGTGTTGTATATATT [XGTACX_site975]", "gcPBM binding intensity (ln)": "9.18 ± 0.33"}
